Measured values published in ChEMBL document CHEMBL1157539, “Thousands of chemical starting points for antimalarial lead identification” (Nature, 2010).
Values joined by “and” are separate entries in the source; they are usually repeats but may differ in a detail not shown here. Equal values may be shown once.

System: Plasmodium falciparum
Assay: GSK_TCMDC: Inhibition of Plasmodium falciparum Dd2 in whole red blood cells, using parasite LDH activity as an index of growth. Test compounds present at 2uM
Assay type: functional

Row | Structure (SMILES) | Inhibition
1 | CNC(=O)c1ccc2[nH]cc(C3CCN(CC4CCC(NC(=O)/C=C/c5ccccc5Cl)CC4)CC3)c2c1 (centres undefined) | 19%
2 | CC(Cc1ccc(-c2nc3ccccc3[nH]2)cc1)NCC(O)c1cccc(C(F)(F)F)c1 (centres undefined) | 90%
3 | CC[C@H]1CN2CC[C@H]1C[C@H]2[C@H](O)c1cc(/C=C/c2ccccc2)nc2ccc(OC)cc12 | 99%
4 | COCCNCc1ccc(-c2ccc(CN(C(=O)NC3CCCCC3)C3CCN(Cc4ccccc4)CC3)cc2)cc1.O=C(O)C(F)(F)F | 84%
5 | O=C(Nc1ccccc1OC(F)(F)F)NC1CCC(CN2CCC(c3c[nH]c4ccccc34)CC2)CC1 (centres undefined) | 60% and 70%
6 | CC(=O)N(Cc1cccc(-c2cccc(CNCc3ccc4c(c3)OCO4)c2)c1)C1CCN(Cc2ccccc2)CC1.O=C(O)C(F)(F)F | 21%

System: HepG2
Assay: GSK_TCMDC: Percent inhibition of human HepG2 cell line. Test compounds present at 10uM.
Assay type: functional

Row | Structure (SMILES) | Inhibition
7 | CC[C@H]1CN2CC[C@@H]1C[C@H]2[C@H](O)c1cc(-c2cccnc2)nc2ccc(OC)cc12.Cl | 20%
8 | Cc1[nH]c2cc(F)ccc2c1C1=CCN(CCCCC2(C)C(=O)Nc3c(F)cccc32)CC1 (centres undefined) | 15%
9 | CCCCCc1cc(O)c2c3c(c(=O)oc2c1)CN(C)CC3 | 4%
10 | Oc1ccccc1CNCC(O)c1cc(C(F)(F)F)cc(C(F)(F)F)c1 (centres undefined) | 15%
11 | CN(c1ccnc(Nc2ccc(CS(C)(=O)=O)cc2)n1)C1CCN(Cc2ccccc2)CC1 | 10%
12 | Cl.Cl.c1ccc2c(NCCCCCCNc3c4ccccc4nc4ccccc34)c3ccccc3nc2c1 | 60%
13 | CCCCCC(C)C(C)c1cc(O)c2c(c1)OC(C)(C)c1cnccc1-2.Cl (centres undefined) | 7%
14 | O=C(O)c1ccc2nc(-c3ccc(-c4ccccc4)cc3)n(C3CCN(Cc4ccc(-c5ncc[nH]5)cc4)CC3)c2c1 | 3%
15 | Cc1cc(N(C)C2CCN(C)CC2)nc(Nc2ccc(Br)cc2)n1 | 0%
16 | COCCNCc1ccc(-c2ccc(CN(C(=O)Nc3ccccc3)C3CCN(Cc4ccccc4)CC3)cc2)cc1.O=C(O)C(F)(F)F | 16%
17 | O=C(/C=C/c1ccc(Cl)c(Cl)c1)N1CCC(CN2C3CCC2CC(c2c[nH]c4ccccc24)C3)CC1 (centres undefined) | 84%
18 | CC(=O)Nc1ccc(OCCN(CC(C)C)c2ccc(C#N)c(C(F)(F)F)c2)c(Cl)c1 | 13%
19 | CC[C@H]1CN2CC[C@H]1C[C@H]2[C@H](O)c1cc(-c2ccccc2F)nc2ccc(OC)cc12.Cl | 13%
20 | O=C(/C=C/c1cc(F)cc(C(F)(F)F)c1)N1CCC(CN2CCC(c3c[nH]c4ccccc34)CC2)CC1 | 32%
21 | S=C(Nc1ccccc1Cl)NC1CCC(CN2CCC(c3c[nH]c4ccccc34)CC2)CC1 (centres undefined) | 31%
22 | CS(=O)(=O)Nc1ccc2[nH]cc(C3CCN(CC4CCN(C(=O)/C=C/c5ccc(Cl)c(Cl)c5)CC4)CC3)c2c1 | 27%
23 | CCCc1c(C(=O)NC2CCC(CN3CCC(c4c[nH]c5ccccc45)CC3)CC2)cnn1-c1ccccc1 (centres undefined) | 33%
24 | CC[C@H]1CN2CC[C@H]1C[C@H]2[C@@H](O)c1cc(OCCCN(C)C)nc2ccc(OC)cc12 | 0%
25 | O=c1c2ccccc2nc(/C=C/c2ccc([N+](=O)[O-])cc2)n1-c1ccccn1 | 5%

Row | Structure (SMILES) | Inhibition
26 | CC[C@H]1CN2CC[C@@H]1C[C@H]2[C@H](O)c1cc(N2CCC(c3ccccc3)CC2)nc2ccc(OC)cc12 | 45%
27 | S=C(NCC1CCCCC1)NC1CCC(CN2CCC(c3c[nH]c4ccccc34)CC2)CC1 (centres undefined) | 29%
28 | O=C(NCc1ccc(S(=O)(=O)N2CCC(CN3CCC(c4c[nH]c5ccccc45)CC3)CC2)s1)c1ccccc1 | 32%
29 | O=C(c1cc(C(=O)NCc2ccc(Cl)cc2)c(=O)n(Cc2ccc(Cl)cc2)c1)c1cc(Cl)ccc1O | 6%
30 | CN(c1cc(NC(=O)c2ccccc2)ccn1)C1CCN(Cc2cccc(F)c2)CC1.O=C(O)C(F)(F)F | 0%
31 | Cc1[nH]c2ccccc2c1C1=CCN(CCCCC23CCCc4cccc(c42)NC3=O)CC1 (centres undefined) | 9%
32 | Oc1ccc(CN2CCN(CCOC(c3ccccc3)c3ccccc3)CC2)cc1Cl | 7%
33 | O=C(NC1CCC(CN2CCC(c3c[nH]c4ccccc34)CC2)CC1)c1cn(Cc2ccccc2)c2ccccc12 (centres undefined) | 84%
34 | O=C(Nc1ccc(Oc2ccccc2)cc1)N1CCC(CN2CCC(c3c[nH]c4ccccc34)CC2)CC1 | 53%
35 | C/C=C1/CN2CC[C@H]1C[C@H]2[C@H](O)c1ccnc2ccc(OC)cc12 | 0%
36 | CCCCCCc1cc(O)c2c3c(c(=O)oc2c1)CCN(C)C3 | 0%
37 | CC(C)CN1CCC(N(C)c2cc(NC(=O)c3cccc(F)c3)ccn2)CC1.O=C(O)C(F)(F)F | 8%
38 | CNC(=O)c1ccc2[nH]cc(C3CCN(CC4CCC(NC(=O)/C=C/c5ccc(Cl)c(Cl)c5)CC4)CC3)c2c1 (centres undefined) | 0%
39 | CNC(=O)c1ccc2[nH]cc(C3CCN(CC4CCC(NC(=O)/C=C/c5ccccc5Cl)CC4)CC3)c2c1 (centres undefined) | 12%
40 | CC(Cc1ccc(-c2nc3ccccc3[nH]2)cc1)NCC(O)c1cccc(C(F)(F)F)c1 (centres undefined) | 33%
41 | CC[C@H]1CN2CC[C@H]1C[C@H]2[C@H](O)c1cc(/C=C/c2ccccc2)nc2ccc(OC)cc12 | 16%
42 | COCCNCc1ccc(-c2ccc(CN(C(=O)NC3CCCCC3)C3CCN(Cc4ccccc4)CC3)cc2)cc1.O=C(O)C(F)(F)F | 29%
43 | O=C(Nc1ccccc1OC(F)(F)F)NC1CCC(CN2CCC(c3c[nH]c4ccccc34)CC2)CC1 (centres undefined) | 33% and 35%
44 | CC(=O)N(Cc1cccc(-c2cccc(CNCc3ccc4c(c3)OCO4)c2)c1)C1CCN(Cc2ccccc2)CC1.O=C(O)C(F)(F)F | 16%
